Potency, outcome and activity change, negative = inhibition data for twelve molecules are collected here from PubChem BioAssay (NCATS).

Assay [1] is described as follows: Tertiary RLuc qRT-PCR qHTS assay for Zika virus inhibitors (AID 1347169). Further: nearly all actives have a fitted effect of over 55% in size. Further: potency means the concentration at half of the fitted maximal effect. On activity change, negative = inhibition: top concentration of the series differs between compounds; on the % scale 0 is the no-effect control and ±100 the full control effect. Summed up:
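Vero, 1,000 cells/well, o/n 37 C; cpd pinned in DMSO; ZIKV-RLuc Cambodian, MOI 1-2, 48-72 h 37 C; live-cell RLuc substrate, lum read at 1-1.5 h.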

Assay [2] is described as follows: OV-KATE Cancer Cell Toxicity qHTS against the NCATS CANVASS Library (AID 1347345). Further: on the % scale 0 is the no-effect control and ±100 the full control effect. An outline of the steps: (§1)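 1000 cells/well seeded and rested 4 h at 37 °C before pin transfer of compounds in an 11-pnt series. Exposure 72 h at 37 °C/5% CO2; viability by CellTiter-Glo luminescence after 15 min at room temperature.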
For orientation: In qHTS, concentration-response curves come from the screen itself.

The nature of assay [3]: HPAF-II Cancer Cell Toxicity qHTS against the NCATS CANVASS Library (AID 1347346). Further: on the % scale 0 is the no-effect control and ±100 the full control effect; nearly all actives have a fitted effect of over 55% in size. Summed up: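 HPAF-II cells at 1000 cells/well were treated with an 11-point concentration series for 72 hours at 37 degrees C. Viability read by CellTiter-Glo luminescence.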
A short description of assay [4]: UWB1.289 Cancer Cell Toxicity qHTS against the NCATS CANVASS Library (AID 1347347). Further: nearly all actives have a fitted effect of over 60% in size. The settings on record: outcome: dose series up to 38.3 µM. From the text: (§2) Natural products and their derivatives continue to be wellsprings of nascent therapeutic potential. However, many laboratories have limited resources for biological evaluation, leaving their previously isolated or synthesized compounds largely or completely untested. To address this issue, the Canvass library of natural products was assembled (https://tripod.nih.gov/canvass), in collaboration with academic and industry researchers, for quantitative high-throughput screening (qHTS) across a diverse set of cell-based and biochemical assays. The pure (>85% purity by liquid chromatography/mass spectrometry [LC/MS]) Canvass library of 346 natural products were submitted by 45 academic laboratories and companies around the world. […] The library was formatted into 1536-well plates and evaluated in 50 qHTS (in an 11-pnt concentration series) bioassays with broad scope of disease-relevant mechanisms. The resulting data set from 50 different assays was then systematically analyzed to identify overall trends and specific natural products with interesting biological activities. […]
(§3) Cancer Cell Toxicity protocol for cell lines COV-362, OV-KATE, OV-SAHO, UWB1.289, UWB1.289-WTBRCA1, HEK-293, HPAF-II, Panc-1005, SW1088, or U-118MG. […] Luminescence signal was acquired via the ViewLux plate reader (PerkinElmer) using a clear filter, 2 second exposure and 2x binning settings.

Assay [5] is described as follows: OV-SAHO Cancer Cell Toxicity qHTS against the NCATS CANVASS Library (AID 1347348). Further: on the % scale 0 is the no-effect control and ±100 the full control effect; nearly all actives have a fitted effect of over 55% in size.
Excerpt: as §2, §3

The nature of assay [6]: Panc-1005 Cancer Cell Toxicity qHTS against the NCATS CANVASS Library (AID 1347349). Further: on the % scale 0 is the no-effect control and ±100 the full control effect; nearly all actives have a fitted effect of over 60% in size. Summed up:
as §1

A short description of assay [7]: SW1088 Cancer Cell Toxicity qHTS against the NCATS CANVASS Library (AID 1347350). Further: nearly all actives have a fitted effect of over 75% in size. The settings on record: outcome: dose series up to 76 µM. An outline of the steps:
as §1

A short description of assay [8]: U-118MG Cancer Cell Toxicity qHTS against the NCATS CANVASS Library (AID 1347351). Further: on the % scale 0 is the no-effect control and ±100 the full control effect. An outline of the steps: as §1
A short description of assay [9]: COV-362 Cancer Cell Toxicity qHTS against the NCATS CANVASS Library (AID 1347352). Further: on the % scale 0 is the no-effect control and ±100 the full control effect. An outline of the steps:
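Cells at 1000/well were given compound 4 h after plating in an 11-point series. Viability was read by CellTiter-Glo luminescence after 72 h at 37 degrees C.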

The nature of assay [10]: A2780 Cisplatin Sensitive Ovarian Cancer Cell Toxicity qHTS against the NCATS CANVASS Library (AID 1347353). Further: nearly all actives have a fitted effect of over 60% in size. The settings on record: A2780 ovarian cancer viability, ATPLite luminescence, 72 h; at 91.4 µM (top of the series) unless noted. Summed up:
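A2780 cells, 750/well, settled 4 h at 37 °C, then treated with an 11-point compound series for 72 h. Viability was read as ATPLite luminescence after 10 min at room temperature, with bortezomib as control.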

Structures are written as SMILES. Results filed as inconclusive are left out. Values without a mark were called inactive. Activity calls are given as the source filed them. The call rests on the fitted dose curve; in most records, active means well fitted curve in the direction sought with a large enough effect; inconclusive means small, poorly fitted or top-dose-only effect, or another doubt; inactive means no such curve, though single readings can be large; an effect the other way counts as inactive or inconclusive.

Turning to `Cn1cc(C(F)(F)F)nc1-c1ccc(OCC(O)CNCCOc2ccc(O)c(C(N)=O)c2)cc1` (stereo not drawn), the Potency entry in assay [1] was “inactive”.

For `O=c1[nH]c(=S)[nH]c(-c2ccccc2)c1Cc1c(O)ccc2ccccc12`, the Potency entry in assay [1] is “inactive”.

Consider `Cc1nc(N=Nc2cc(S(=O)(=O)O)c3cc([N+](=O)[O-])cc(S(=O)(=O)O)c3c2)c(COP(=O)(O)O)c(C=O)c1O`, for which the Potency result in assay [1] was “inactive”.

With `Cn1c(=O)c2[nH]c(-c3ccc(S(=O)(=O)O)cc3)nc2n(C)c1=O`, the Potency entry in assay [1] was “inactive”.

For the molecule `O=C(O)Cc1c[nH]c2ccc(O)cc12`, the molecule was called inactive in assay [2], in assay [3], in assay [4], in [5], in assay [6] and in [7]. The result in [8], in assay [9] and in assay [10] was inactive.

With `COc1cc2c(CCNC(C)=O)c[nH]c2cc1O`, the Potency entry in [1] is “inactive”.

Regarding `CC(=O)NCCc1c[nH]c2ccc(O)cc12`, the outcome in assay [2], in [3], in assay [4], in assay [5], in [6] and in assay [7] was inactive. Moreover, the molecule was called inactive in assay [8] and in assay [9]. The outcome in [10] was “inactive [at 46.1 µM]”.

For `C=CCN1CCc2c(cc(O)c(O)c2Br)[C@@H](c2ccccc2)C1`, the Potency in [1] is 11.7 µM (active).

With `Cc1nc(N=Nc2ccc(S(=O)(=O)O)cc2S(=O)(=O)O)c(COP(=O)(O)O)c(C=O)c1O`, the activity change, negative = inhibition in assay [1] is 33.6% [at 5.25 µM].

Turning to `COc1ccccc1N1CCN(CCCNc2c(C)c(=O)n(C)c(=O)n2C)CC1`, in assay [1], the Potency result is “inactive”.

`Nc1ccc(-c2ccc3ccccc3n2)cc1`: the Potency entry in assay [1] is “inactive”.

On to `Cc1cccc(C(=O)NCN2CCN(c3ccccc3C#N)CC2)c1`, for which, in assay [1], the Potency entry was “inactive”.
